# D2 ag-1 = activates the human D2 dopamine receptor; HEK293 T-REx D2 cells, calcium flux agonist mode; activation, % at 2 µM; 340,000 compounds, 0.53% hits;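 active = activation over 3 SD above normal in the single-dose calcium agonist read, cut at about 30% in these data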; also: 0% is about no effect
# Target sequence (P14416 whole entry, looked up): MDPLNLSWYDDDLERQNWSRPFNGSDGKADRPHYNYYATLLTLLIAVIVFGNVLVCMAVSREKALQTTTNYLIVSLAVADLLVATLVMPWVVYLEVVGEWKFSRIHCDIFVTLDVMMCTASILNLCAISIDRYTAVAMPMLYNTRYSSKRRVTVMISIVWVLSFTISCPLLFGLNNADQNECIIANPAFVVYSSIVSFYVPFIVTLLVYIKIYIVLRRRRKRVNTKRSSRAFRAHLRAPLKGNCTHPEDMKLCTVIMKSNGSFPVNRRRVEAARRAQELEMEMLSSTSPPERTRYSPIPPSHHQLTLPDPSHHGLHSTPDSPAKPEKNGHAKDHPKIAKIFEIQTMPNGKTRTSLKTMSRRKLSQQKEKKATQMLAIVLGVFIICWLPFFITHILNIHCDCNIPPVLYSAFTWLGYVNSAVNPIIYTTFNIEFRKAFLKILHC
#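 Calcium-flux readout, 1 cycle/sec over 180 s following compound pin transfer, in inducible HEK293 Trex D2 cells (force-coupled); dopamine controls included. Positive calcium responses during this window marked compounds as potential agonists.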
# D2 PAM-1 = potentiates the human D2 dopamine receptor allosterically; 360,000 compounds, 0.23% hits; DiscoveRx D2 beta-arrestin cells, luminescence, 90 min; 100% = 57 uM dopamine signal; potentiation, % (no concentration beside the values); in the data active = potentiation above about 50%; inconclusive = mostly about 30% to 49%
#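 PathHunter D2 cells, attached overnight at 37 deg C, received compound in DMSO plus dopamine at EC20 (50 nM final) for 90 min at 37 deg C. Beta-arrestin recruitment was read as luminescence after 1 h with detection reagent at ambient temperature.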
# D2 antagonist = D2 dopamine receptor (human) antagonism; P14416; HEK293 TREx D2 cells, calcium flux, dopamine EC80; inhibition, % at 10 µM; 340,000 compounds, 2% hits; AID 485344; in the data active = inhibition above about 30%; inactive = below that, where a call was filed; also: 0% is about no effect
#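 Read-out: kinetic calcium fluorescence (1 cycle/s) in inducible HEK293 T-REx D2 cells after an EC80 dopamine addition that followed 180 s compound preincubation. Loss of the dopamine response indicates antagonism.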
# D2 PAM-2 = positively modulates the human D2 dopamine receptor allosterically | potentiation, % at 10 µM | HEK293 T-REx D2, calcium flux, EC20 dopamine potentiation | 340,000 compounds, 0.34% hits;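 active = potentiation over 3 SD above the plate norm, cut at about 30% in these data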; also: 0% is about no effect
#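 Primary screen. Calcium kinetics in induced HEK293 T-REx D2 cells: compound pre-addition 180 s, EC20 dopamine, 180 s more.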
# D2 ag-2 = agonists of human D2 dopamine receptor (beta-arrestin); AID 624465; P14416; DiscoveRx PathHunter D2 beta-arrestin, luminescence, 90 min; 100% = 57 uM dopamine signal; 360,000 compounds, 0.084% hits; activation, % (test concentration not listed); in the data active = activation above about 40%; inconclusive = between about 15% and that limit
#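 Agonist mode: compounds alone added to overnight-plated D2 PathHunter cells for 90 min at 37 C, with 57 uM final dopamine (EC100) defining full response. Beta-arrestin recruitment detected by chemiluminescent reagent, read after 1 h at ambient temperature.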
# * = called active by the depositor; u = inconclusive; x = not tested or not shown. Shown are actives, neighbours in structure and some others; about 2.4% of the full set was active somewhere.
SMILES,D2 ag-1,D2 PAM-1,D2 antagonist,D2 PAM-2,D2 ag-2
CCOC(=O)C1(CCOc2ccccc2)CCN(Cc2ccc(-n3cccn3)cc2)CC1,0.4,-1.3,35.2*,-20.5,-4.0
CCOC(=O)C1CCCN(C(=O)CNC(=O)c2nn(-c3ccc(OC)c(Cl)c3)c(=O)c3ccccc23)C1 (stereo not given),0.3,11.1,-14.8,3.0,-1.3
COc1ccc(-n2c(=S)[nH]c3sc(-c4ccccc4)cc3c2=O)c(OC)c1,-0.2,-8.0,23.3,-4.0,-4.2
CCOC(=O)c1cc(-c2ccc(F)cc2)n(CCC(=O)NCc2ccc(C)cc2)c1C,0.7,x,x,14.9,x
COC(=O)C(C)Sc1nnc(SC(C)C(=O)OC)s1 (stereo not given),-1.3,-13.7,39.7*,21.4,-3.0
CC(=O)N1CCCC1c1nc2ccccc2n1Cc1c(F)cccc1Cl (stereo not given),12.6,x,x,-11.1,x
CCOc1ccc(N(C(=O)c2snc(C(N)=O)c2N)C(C(=O)NC2CCCC2)C(C)C)cc1 (stereo not given),-1.0,-6.8,-5.0,31.0*,-2.6
Cc1ccsc1CN(C(=O)c1ccc(OCC(C)C)cc1)C1CCS(=O)(=O)C1 (stereo not given),x,x,x,11.6,x
Cc1ccc(N2C(=O)C3C(C2=O)C(C(=O)c2ccc(Cl)cc2)N2CCCC32)cc1 (stereo not given),3.2,-14.2,33.2*,18.3,-2.9
OCCC1CN(CCCc2ccccc2)CCN1CCc1ccccc1 (stereo not given),-0.7,-22.7,-16.1,3.0,3.3
O=C(NCCCN1CCN(c2cccc(Cl)c2)CC1)C1(S(=O)(=O)c2ccc(Cl)cc2)CC1,15.1,-38.2,34.6*,-18.2,-0.2
Cc1cccc(C(=O)NC(=S)NNC(=O)c2cccs2)c1,29.3,-26.5,21.7,-10.9,-4.3
CC(=O)c1ccc(N2CCN(c3ncnc4c3c(-c3ccccc3)cn4-c3ccc(C)c(Cl)c3)CC2)cc1,0.0,x,x,3.8,x
CCc1ccc(CNC(=O)c2ccc(CS(=O)(=O)Cc3cccc(C)c3)o2)cc1,0.4,x,x,x,x
Cc1ccc(CNC(=O)c2cc3c(s2)CN(Cc2ccccc2)C3)cc1,-0.3,-14.4,38.9*,-13.2,-0.8
CN1/C(=C\C=C2/SC(=S)N(CC(=O)O)C2=O)C(C)(C)c2ccccc21,97.0*,-26.6,12.1,-8.5,-9.6
COc1ccc(CN(C)C(=O)CNC(=O)c2cccs2)c(OC)c1,-0.5,0.1,-0.8,-2.3,7.8
COc1cc(C2C(C#N)=C(N)Oc3n[nH]c(-c4cccnc4)c32)ccc1OCC(N)=O (stereo not given),0.6,-8.4,30.2*,-5.2,-4.1
Cc1ccc(C)c(C(=O)N(Cc2nc(-c3ccc(Cl)cc3)no2)C(C)C)c1,1.0,-0.5,39.9*,-0.7,0.1
COc1ccccc1C(=O)O/N=C(/c1ccncc1)c1ccc([N+](=O)[O-])cc1,1.5,100.1*,-8.2,3.9,u
CN(CCC(=O)Nc1ccc2c(c1)OCO2)Cc1ccccc1,0.9,-24.1,-25.9,-5.4,-1.5
CC(=O)Oc1c(Br)cc(N(C(C)=O)S(=O)(=O)c2ccccc2)c2ccccc12,-3.5,-1.4,32.9*,10.9,u
CCOc1cc(-c2noc(N)c2C#N)cc(OCC)c1OCC,0.9,130.3*,0.9,27.2,40.8*
COc1ccc(NC(=O)NCc2ccncc2)c(OC)c1,-1.0,-31.6,6.2,-4.7,-0.5
CCOc1cc(-c2cc(-c3ccc(N)cc3)nc(N)c2C#N)ccc1O,-1.8,-11.2,5.5,3.1,7.6
CC(C)Cn1nc(C(=O)NCc2ccccc2CN2CCCC2)c2ccccc2c1=O,-0.1,-31.5,44.9*,-29.8,-1.2
COc1ccc([C@H]2CC(=O)C=C(c3cccc(CO)c3)C2)cc1OC,0.8,-3.5,6.4,-4.2,0.5
COc1ccc(-n2c(=S)[nH]c3c(sc(=S)n3-c3ccccc3)c2=O)c(OC)c1,0.1,-29.6,-3.2,37.0*,-5.7
N#CC1=C(N)Nc2ncnn2C1c1ccccc1 (stereo not given),0.3,x,0.6,3.3,x

# From PubChem BioAssay
